The record followed here is PubChem BioAssay (NCATS).

The target in assay [1] is Atrial natriuretic peptide receptor 1 (Homo sapiens) (UniProt P16066). Description: Natriuretic polypeptide receptor (hNpr1) antagonism - Pilot screen (AID 1347049; calls by dose curve;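 also: agonist-evoked cGMP luminescence read 20 min after hNppA addition; series mostly up to about 58 µM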). The method, boiled down:
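cGMP-sensor HEK293/hNpr1 cells, 1500/well, plated overnight at 37C. 2% GloSensor reagent, 2 h RT. Compound (23 nL pin transfer) 30 min RT, baseline luminescence pre-read. 0.1 nM hNppA, 20 min RT, post-read.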

Assay [2] addresses Atrial natriuretic peptide receptor 2 (Homo sapiens) (UniProt P20594). Description: Natriuretic polypeptide receptor (hNpr2) antagonism - Pilot subtype selectivity assay (AID 1347050; calls by dose curve). The method, boiled down:
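Luminescence from a genetically encoded cGMP luciferase biosensor in hNpr2-expressing HEK293 cells is read before and 20 min after adding 1 nM hNppC. Test compounds, in interplate 1:5 titrations, are added 30-50 min ahead of the agonist.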

Assay [3] can be described thus: NS1 protein of Zika virus - qHTS assay to identify small molecule inhibitors in human HEK 293 cells (AID 1347053). Also: series mostly up to about 46 µM; nearly all actives have a fitted effect of over 55% in size. In a few lines:
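Read-out is a two-antibody TR-FRET for ZIKV NS1, normalized between uninfected cells and infected cells. Compound added 1 h before MR766 infection at MOI 0.5; human HEK 293 cells incubated 24 h, 37 C.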

Assay [4] deals with T1, Tyrosine-protein phosphatase non-receptor type substrate 1 (Homo sapiens) + Leukocyte surface antigen CD47 (Homo sapiens) (UniProt P78324+Q08722). Nature of the assay: CD47-SIRPalpha protein protein interaction - LANCE assay qHTS validation (AID 1347057; active = well fitted curve in the direction sought with a large enough effect in the signal ratio, with a control signal flat, not every such curve was filed as active; the % refers to the signal ratio; also: series mostly up to about 38 µM). In a few lines:
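Inhibition of soluble CD47/SIRPalpha ectodomain association by titrated compounds, measured as 665/615 nm time-resolved FRET ratio after sequential 30 min room-temperature incubations.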
In general terms: TR-FRET usually uses a lanthanide donor and a delayed reading to cut background.

Assay [5] has as its target T1, Tyrosine-protein phosphatase non-receptor type substrate 1 (Homo sapiens) + Leukocyte surface antigen CD47 (Homo sapiens). Description: CD47-SIRPalpha protein protein interaction - HTRF assay qHTS validation (AID 1347058; active = well fitted curve in the direction sought with a large enough effect in the signal ratio, not every such curve was filed as active; the % refers to the signal ratio; also: series mostly up to about 38 µM). The method, boiled down:
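Soluble extracellular domains (6His-CD47, Avi-tag-biotinylated SIRPalpha) in PBS pH 7.4 with 0.05% IGEPAL CA-630. Compounds were preincubated 30 min at RT with CD47 and anti-His-Eu, then SIRPalpha and SAV-XL665 were added. TR-FRET 665/615 ratio.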

Assay [6] addresses Parathyroid hormone/parathyroid hormone-related peptide receptor (Homo sapiens) (UniProt Q03431). Nature of the assay: qHTS for PTHR1 Agonists: Optimization Screen against the NCGC LOPAC library (AID 1347079).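 Also: GloSensor cAMP luminescence in HEK-293 GP2 cells expressing human PTHR1 with IBMX.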 The method, boiled down:
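HEK-293 GP2 cells, PTHR1 + GloSensor cAMP; 3000 cells/well, o/n. Luciferin + IBMX 0.5mM each (stock), 1 hr 37C. Cpd titration, 1 hr 37C. Lum after 15 min RT. Ctrl M-PTH(1-15) top 10uM.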
(In general: In qHTS, concentration-response curves come from the screen itself.)

Assay [7] can be described thus: qHTS of pediatric cancer cell lines to identify multiple opportunities for drug repurposing: Primary screen for TC32 cells (AID 1347089). Also: nearly all actives have a fitted effect of over 60% in size. The method, boiled down: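 Measured quantity: luminescence from CellTiter-Glo, reflecting metabolically active TC32 cells following 48 h of compound. Curves came straight from multi-point titrations, with 8 or 11 points in primary and 11 in confirmatory screening.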

Assay [8] in a line: qHTS of pediatric cancer cell lines to identify multiple opportunities for drug repurposing: Primary screen for SJ-GBM2 cells (AID 1347091). Also: potency is read from the fitted curve at half-maximal effect. In a few lines:
(§1)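 Viability measured as metabolically active cells via CellTiter-Glo luminescence following 48 hours of compound exposure, 11-point dilutions in confirmatory testing. 500-1,000 cells/well plated 5 hours before dosing; controls were DMSO and 2.3 µM bortezomib.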

Assay [9] in a line: qHTS of pediatric cancer cell lines to identify multiple opportunities for drug repurposing: Primary screen for BT-37 cells (AID 1347094). Also: series mostly up to about 57 µM. The method, boiled down:
(§2)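 Following a 5-hour attachment period, cells at 500-1,000/well received compounds and were cultured for 48 hours. CellTiter-Glo was added and luminescence read to estimate viable, metabolically active cells.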

Assay [10] can be described thus: qHTS of pediatric cancer cell lines to identify multiple opportunities for drug repurposing: Primary screen for NB-EBc1 cells (AID 1347095). Also: potency is read from the fitted curve at half-maximal effect. The method, boiled down:
as §2

Assay [11] is described as follows: qHTS of pediatric cancer cell lines to identify multiple opportunities for drug repurposing: Primary screen for U-2 OS cells (AID 1347096). Also: nearly all actives have a fitted effect of over 50% in size. The method, boiled down:
(§3)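 Viability after 48 h compound treatment at 37C, 500-1,000 cells/well, read as ATP luminescence with CellTiter-Glo. Primary screens used 11-point (MIPE, 0.78 nM-46 µM) or 8-point (NPC, 0.59 nM-46 µM) final concentrations; follow-up screens used 11-point dilutions.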

Assay [12] in a line: qHTS of pediatric cancer cell lines to identify multiple opportunities for drug repurposing: Primary screen for Saos-2 cells (AID 1347097). Also: nearly all actives have a fitted effect of over 40% in size. Also: potency is read from the fitted curve at half-maximal effect. In a few lines: as §2
Assay [13] can be described thus: qHTS of pediatric cancer cell lines to identify multiple opportunities for drug repurposing: Primary screen for SK-N-SH cells (AID 1347098). Also: nearly all actives have a fitted effect of over 65% in size. Also: potency is read from the fitted curve at half-maximal effect. In a few lines:
(§4)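 Cells (500-1,000/well) rested 5 h, then received compounds for 48 h; metabolically active cells were measured by CellTiter-Glo luminescence. Final concentrations spanned up to 46 µM (MIPE, 11-point) or 0.59 nM-46 µM (NPC, 8-point) in primary screens, 11-point in follow-ups.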

Assay [14] in a line: qHTS of pediatric cancer cell lines to identify multiple opportunities for drug repurposing: Primary screen for LAN-5 cells (AID 1347100). Also: potency is read from the fitted curve at half-maximal effect. The method, boiled down:
as §3

Assay [15] in a line: qHTS of pediatric cancer cell lines to identify multiple opportunities for drug repurposing: Primary screen for BT-12 cells (AID 1347101). Also: nearly all actives have a fitted effect of over 25% in size. The method, boiled down:
as §4

Assay [16] has as its target T1, Tyrosine-protein phosphatase non-receptor type substrate 1 (Homo sapiens) + Leukocyte surface antigen CD47 (Homo sapiens). Nature of the assay: CD47-SIRPalpha protein protein interaction - Alpha assay qHTS validation (AID 1347059).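 Also: bead proximity luminescence from CD47 binding SIRPalpha after compound preincubation with SIRPalpha.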 In a few lines: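 SIRPalpha-biotin 25 nM + cpd, 30 min RT, dark; add CD47-His 12.5 nM, 30 min; add Ni-NTA/SAV beads 10 ug/mL, 30 min; AlphaScreen. Buffer PBS pH 7.4 + 0.05% IGEPAL CA-630. Non-biotinylated SIRPalpha as control inhibitor.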

A short description of assay [17]: qHTS of pediatric cancer cell lines to identify multiple opportunities for drug repurposing: Primary screen for A673 cells (AID 1347092). Also: nearly all actives have a fitted effect of over 45% in size. Also: potency is read from the fitted curve at half-maximal effect. The method, boiled down: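 Cells are plated, rested 5 h, dosed by pintool, incubated 48 h, then lysed with CellTiter-Glo and read by luminescence. DMSO is the neutral control; bortezomib at 2.3 uM final is the positive control.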

A short description of assay [18]: qHTS of pediatric cancer cell lines to identify multiple opportunities for drug repurposing: Primary screen for SK-N-MC cells (AID 1347093). Also: potency is read from the fitted curve at half-maximal effect. The method, boiled down:
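Metabolically active cells were quantified by ATP-dependent luminescence (CellTiter-Glo, 15 min at room temperature) following 48 h treatment. Cells had been plated at 500-1,000 per well and settled for 5 h beforehand.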

Assay [19] in a line: qHTS of pediatric cancer cell lines to identify multiple opportunities for drug repurposing: Primary screen for NB1643 cells (AID 1347099). Also: nearly all actives have a fitted effect of over 50% in size. The method, boiled down:
as §2

Assay [20] is described as follows: qHTS of pediatric cancer cell lines to identify multiple opportunities for drug repurposing: Primary screen for DAOY cells (AID 1347090). Also: series mostly up to about 46 µM; nearly all actives have a fitted effect of over 55% in size. The method, boiled down:
as §1

Where “and” joins values, the source holds several entries; their conditions need not be identical. Identical values can stand only once. Inconclusive results are not listed. Calls of active or inactive are those of the source. Unless noted, calls follow the shape of the dose curve; as a rule, active = well fitted curve in the direction sought with a large enough effect; inconclusive = small, poorly fitted or top-dose-only effect, or another doubt; inactive = no such curve, though single readings can be large; an effect the other way counts as inactive or inconclusive.

T1 sequence (P78324 whole entry, looked up, the tested form may be a part): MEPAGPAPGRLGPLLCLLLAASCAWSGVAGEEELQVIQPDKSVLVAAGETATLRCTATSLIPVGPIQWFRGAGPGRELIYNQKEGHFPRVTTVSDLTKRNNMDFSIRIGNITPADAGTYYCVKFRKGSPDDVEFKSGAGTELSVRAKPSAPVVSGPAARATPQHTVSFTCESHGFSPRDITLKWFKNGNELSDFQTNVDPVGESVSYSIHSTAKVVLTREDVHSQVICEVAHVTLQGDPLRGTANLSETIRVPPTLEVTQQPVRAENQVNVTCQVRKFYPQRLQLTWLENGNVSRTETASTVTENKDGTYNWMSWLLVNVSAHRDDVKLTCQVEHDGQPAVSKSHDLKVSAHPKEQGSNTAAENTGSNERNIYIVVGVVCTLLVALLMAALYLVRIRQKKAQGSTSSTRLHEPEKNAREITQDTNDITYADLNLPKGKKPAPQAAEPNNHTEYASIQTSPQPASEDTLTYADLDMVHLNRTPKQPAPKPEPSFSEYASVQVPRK
T1 sequence (Q08722 whole entry, looked up, the tested form may be a part): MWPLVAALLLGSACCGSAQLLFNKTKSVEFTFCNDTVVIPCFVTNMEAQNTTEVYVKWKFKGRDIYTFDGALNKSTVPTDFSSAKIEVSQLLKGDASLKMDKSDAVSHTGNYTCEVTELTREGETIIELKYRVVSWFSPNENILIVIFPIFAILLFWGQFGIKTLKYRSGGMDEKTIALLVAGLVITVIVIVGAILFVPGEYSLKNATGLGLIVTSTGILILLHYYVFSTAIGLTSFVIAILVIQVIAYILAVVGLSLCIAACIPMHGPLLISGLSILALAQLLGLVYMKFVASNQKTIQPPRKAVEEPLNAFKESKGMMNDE
Parathyroid hormone/parathyroid hormone-related peptide receptor (Homo sapiens), sequence (Q03431 whole entry, looked up): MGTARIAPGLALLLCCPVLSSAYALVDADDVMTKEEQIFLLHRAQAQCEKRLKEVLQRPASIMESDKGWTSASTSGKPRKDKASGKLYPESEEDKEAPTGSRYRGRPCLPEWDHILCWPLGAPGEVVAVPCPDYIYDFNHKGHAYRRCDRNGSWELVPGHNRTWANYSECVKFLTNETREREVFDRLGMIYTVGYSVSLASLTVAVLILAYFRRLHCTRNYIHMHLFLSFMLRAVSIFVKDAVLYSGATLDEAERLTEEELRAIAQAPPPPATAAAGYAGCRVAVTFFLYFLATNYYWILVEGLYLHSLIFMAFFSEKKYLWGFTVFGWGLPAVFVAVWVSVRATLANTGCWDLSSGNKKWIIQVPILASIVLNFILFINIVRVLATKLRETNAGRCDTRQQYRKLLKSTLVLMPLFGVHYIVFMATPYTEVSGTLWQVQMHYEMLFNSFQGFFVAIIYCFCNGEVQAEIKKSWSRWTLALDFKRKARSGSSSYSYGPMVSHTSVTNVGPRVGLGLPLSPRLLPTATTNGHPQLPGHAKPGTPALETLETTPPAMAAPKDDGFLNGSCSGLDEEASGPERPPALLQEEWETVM
Atrial natriuretic peptide receptor 2 (Homo sapiens), sequence (P20594 whole entry, looked up): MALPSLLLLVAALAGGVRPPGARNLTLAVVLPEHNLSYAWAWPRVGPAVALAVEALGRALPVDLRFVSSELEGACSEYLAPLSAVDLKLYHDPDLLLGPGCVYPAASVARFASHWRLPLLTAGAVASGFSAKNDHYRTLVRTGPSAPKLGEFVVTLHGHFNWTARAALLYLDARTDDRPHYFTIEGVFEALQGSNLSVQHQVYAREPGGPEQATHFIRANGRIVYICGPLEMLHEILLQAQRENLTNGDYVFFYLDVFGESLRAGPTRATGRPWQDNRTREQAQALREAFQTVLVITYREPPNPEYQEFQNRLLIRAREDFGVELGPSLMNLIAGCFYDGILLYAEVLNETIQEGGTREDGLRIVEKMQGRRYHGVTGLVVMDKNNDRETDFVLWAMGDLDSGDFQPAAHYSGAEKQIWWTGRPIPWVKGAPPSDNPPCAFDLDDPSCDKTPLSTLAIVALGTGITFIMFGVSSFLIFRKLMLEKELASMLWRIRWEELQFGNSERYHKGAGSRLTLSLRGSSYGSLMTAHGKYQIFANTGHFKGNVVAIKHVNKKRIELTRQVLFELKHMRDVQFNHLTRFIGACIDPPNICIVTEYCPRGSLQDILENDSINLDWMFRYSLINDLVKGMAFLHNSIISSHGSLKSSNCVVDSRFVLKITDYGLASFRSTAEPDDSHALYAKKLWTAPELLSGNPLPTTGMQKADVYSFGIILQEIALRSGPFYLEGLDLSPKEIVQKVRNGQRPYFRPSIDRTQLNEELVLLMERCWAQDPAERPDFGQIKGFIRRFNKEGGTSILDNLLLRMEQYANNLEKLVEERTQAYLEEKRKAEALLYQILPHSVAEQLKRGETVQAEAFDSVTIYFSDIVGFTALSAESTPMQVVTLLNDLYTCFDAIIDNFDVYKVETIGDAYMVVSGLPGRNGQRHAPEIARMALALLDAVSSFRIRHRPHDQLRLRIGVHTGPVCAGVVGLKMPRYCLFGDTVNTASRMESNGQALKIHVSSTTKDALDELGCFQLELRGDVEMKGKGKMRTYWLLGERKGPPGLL
Atrial natriuretic peptide receptor 1 (Homo sapiens), sequence (P16066 whole entry, looked up): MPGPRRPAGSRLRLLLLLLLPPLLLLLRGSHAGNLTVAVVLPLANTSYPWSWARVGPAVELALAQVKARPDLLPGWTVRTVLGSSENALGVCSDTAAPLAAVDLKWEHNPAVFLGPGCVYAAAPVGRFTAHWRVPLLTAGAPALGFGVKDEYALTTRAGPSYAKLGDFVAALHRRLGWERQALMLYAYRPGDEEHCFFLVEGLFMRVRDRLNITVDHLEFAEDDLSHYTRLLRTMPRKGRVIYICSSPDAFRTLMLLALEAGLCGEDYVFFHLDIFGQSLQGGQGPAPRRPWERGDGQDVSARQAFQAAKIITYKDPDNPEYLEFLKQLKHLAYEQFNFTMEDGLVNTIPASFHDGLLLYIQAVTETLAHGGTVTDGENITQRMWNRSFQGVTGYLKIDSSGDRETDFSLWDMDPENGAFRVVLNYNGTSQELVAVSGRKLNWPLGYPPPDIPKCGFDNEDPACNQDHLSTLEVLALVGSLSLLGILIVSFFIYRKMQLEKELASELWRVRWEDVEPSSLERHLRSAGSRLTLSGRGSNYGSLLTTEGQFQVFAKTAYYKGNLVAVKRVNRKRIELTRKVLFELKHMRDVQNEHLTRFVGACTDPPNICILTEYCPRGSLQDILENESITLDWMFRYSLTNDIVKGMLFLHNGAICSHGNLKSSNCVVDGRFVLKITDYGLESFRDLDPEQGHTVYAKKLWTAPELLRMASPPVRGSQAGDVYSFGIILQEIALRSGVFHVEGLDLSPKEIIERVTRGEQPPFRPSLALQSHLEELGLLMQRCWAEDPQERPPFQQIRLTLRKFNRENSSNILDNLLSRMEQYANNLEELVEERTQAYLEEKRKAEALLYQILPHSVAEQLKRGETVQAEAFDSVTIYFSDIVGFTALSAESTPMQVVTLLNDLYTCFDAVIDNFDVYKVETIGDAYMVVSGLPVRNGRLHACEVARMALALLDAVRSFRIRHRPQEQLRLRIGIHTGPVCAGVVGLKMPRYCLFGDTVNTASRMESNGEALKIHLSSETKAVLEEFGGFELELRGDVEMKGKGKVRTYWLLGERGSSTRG

As for `CC12CC3CC(C)(C1)CC(N)(C3)C2`, the Potency result in assay [1], in assay [2], in assay [3], in assay [6], in assay [7] and in assay [8] was “inactive” in each case. In addition, the Potency entry in assay [9], in assay [10], in [11], in assay [12], in [14] and in [15] was “inactive” each time. The outcome in [4] and in [5] was inactive. In addition, the Potency in assay [13] was 27.1 µM (active).
With `NS(=O)(=O)c1cc2c(cc1Cl)NCNS2(=O)=O`, the Potency result in assay [1], in assay [2], in assay [3], in assay [16], in [6] and in assay [8] was “inactive” throughout. Also, the Potency result in assay [17], in assay [18], in assay [9], in assay [10], in [11] and in assay [12] was “inactive” in each case. The Potency entry in assay [13], in assay [19], in assay [14] and in [15] was “inactive” throughout. The result in assay [4] and in assay [5] was inactive.
In the case of `NC(=O)NO`, the Potency result in assay [1], in assay [2], in assay [3], in [16], in assay [6] and in assay [11] was “inactive” in each case. In addition, the Potency entry in [13], in assay [19] and in assay [14] was “inactive” throughout. For the same compound, the result in assay [4] and in assay [5] was inactive.
As to `COc1ccc2c(c1)c(CC(=O)O)c(C)n2C(=O)c1ccc(Cl)cc1`, the Potency result in assay [1], in assay [2], in assay [3], in [16], in assay [6] and in assay [9] was “inactive” throughout. Besides, the Potency result in [10], in assay [11], in assay [14] and in assay [15] was “inactive” each time. In addition, the outcome in [4] and in assay [5] was inactive. In assay [18], the Potency is 29.6 µM (active).
Take `CS(=O)(=O)Nc1ccc([N+](=O)[O-])cc1Oc1ccccc1`: the Potency entry in assay [1], in assay [2], in assay [3], in [6], in [7] and in assay [20] was “inactive” throughout. In addition, the Potency entry in assay [8], in [17], in [9], in assay [10], in assay [11] and in assay [12] was “inactive” throughout. Further, the Potency entry in [13] and in assay [15] was “inactive” in each case. Besides, the Potency in assay [18] was 23.5 µM (active).
For `COc1cc2nc(N(C)CCCNC(=O)C3CCCO3)nc(N)c2cc1OC` (centres undefined), the Potency result in [1], in assay [2], in assay [3], in assay [16], in [6] and in assay [8] was “inactive” in each case. Further, the Potency entry in [17], in assay [18], in [9], in assay [10], in assay [11] and in assay [12] was “inactive” throughout. The Potency result in assay [13], in [19], in assay [14] and in assay [15] was “inactive” in each case. In addition, the outcome in assay [4] and in [5] was inactive.
Take `O=C(c1ccc(OCCN2CCCCC2)cc1)c1c(-c2ccc(O)cc2)sc2cc(O)ccc12`: the Potency entry in assay [1], in [2], in [3], in assay [6], in assay [7] and in [11] was “inactive” throughout. The outcome in assay [4] was inactive. Further, the Potency was 9.44 µM (active) and 18.7 µM (active) in [8]; 10.6 µM (active) and 18.7 µM (active) in assay [17]; 18.8 µM (active) in assay [18]; 20.9 µM (active) in assay [10]; 14.8 µM (active) in [12]; 13.7 µM (active) in assay [13]. Besides, the Potency in assay [14] is 15 µM (active).
